This is an account of results in PubChem BioAssay (NCI).

Several values for one entry are separate records, joined by “and”; a condition that tells them apart may be missing. Equal values may be shown once. The panel holds about 83,000 compounds, 20% with a hit somewhere; the sample as a whole holds those more often.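 The endpoint reported here, percent growth, reads 100 for growth as untreated, 0 for no net growth and -100 for all cells dead.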 Activity calls are given as the source filed them. The calls were made as follows: active = growth percent below 10; inactive = the rest.

In the assay the test system is MDA-MB-468 breast. Kind of assay: NCI-60 one-dose screen, 48 h (100 = growth as untreated, 0 = no growth, -100 = all killed). The settings on record: 10 µM unless noted.
On to `CS(=O)(=O)Nc1cc(-c2cc3ncc(C#N)c(Nc4ccc(Oc5ccccc5)c(Cl)c4)c3s2)cnc1Cl`, for which the growth was 43.3% (inactive). As for `O=C1/C(=C\c2ccc(Br)cc2)CN(C(=O)c2ccccc2F)C/C1=C\c1ccc(Br)cc1`, the growth was -54.1% (active). Next, `O=[P@@]1(c2ccccc2)O[C@H](COCc2ccccc2)[C@@H](OCc2ccccc2)[C@H](OCc2ccccc2)[C@H]1NCc1ccccc1`: 14% (inactive); `COc1cc2nc3cc([N+](=O)[O-])ccc3c(NCCCNCC(C)(C)O)c2cc1OC`: -57.7% (active). The value for `Cc1cc2c(F)c(Oc3ncnn4cc(OC[C@@H](C)OC(=O)[C@H](C)N)c(C)c34)ccc2[nH]1` was 71.5% (inactive). Turning to `Oc1ccc(Cn2cc3c(c2-c2ccccc2)CCc2cnoc2-3)cc1`, the growth was 89.2% (inactive).

For `CCCCCCCCCCCC1=NC(C)(C)CN1CCO`, the growth is 15% (inactive). For the molecule `CCc1ccc2c(c1)N(CCO)C1=C(C(=O)OC1)C2c1cccc(Cl)c1` (stereo not given), the growth is 20.1% (inactive). For `COc1cc(Nc2c(C#N)cnc3cc(OCCCN4CCN(C)CC4)c(OC)cc23)c(Cl)cc1Cl`, the growth was 56.2% (inactive).

Regarding `COc1cc2cc(Oc3ccc(NC(=O)Nc4ccc(C(F)(F)F)cc4)cc3)c(C)nc2cc1OC`, the growth was 40.1% (inactive). For the molecule `CCc1c2c(nc3ccc(OC(=O)OCc4ccc(B5OC(C)(C)C(C)(C)O5)cc4)cc13)-c1cc3c(c(=O)n1C2)COC(=O)[C@]3(O)CC`, the growth is -33.6% (active). The value for `CCCCCCCCOc1ccc(/C=N/Nc2cc(C)nc3ccc(Br)cc23)cc1` was 90% (inactive); that for `COC(=O)/C(=C\c1c(-c2ccccc2)[nH]c2ccccc12)S(C)(=O)=O` was 36.3% (inactive).

For the molecule `COc1cc(-c2cc(-c3ccc(N(C)C)cc3)nc(N3CCC(O)CC3)c2C#N)cc(OC)c1OC`, the growth is -21.2% (active). Next, `c1c[nH]c(CNC2CCCCC2)c1`: 141% (inactive); `CC(=O)Nc1ccc(NC(=O)Nc2cccc(-c3nc(-c4ccc(NC(=O)c5cccnc5)cc4Cl)no3)c2)cc1C(F)(F)F`: -84.7% (active); `CN1CCOCCN(C)Cc2ccc3ccc(cc3c2)CN(C)CCOCCN(C)Cc2ccc3ccc(cc3c2)C1`: 52.9% (inactive). Next, `CCSc1ncnc2c1ncn2C1OC(CO)C(O)C1O` (stereo not given): 15.8% (inactive). Next, `CN1CCC(COc2cnc(-c3cccc(Cn4nc(-c5cccc(C#N)c5)ccc4=O)c3)nc2)CC1`: 87.4% (inactive).

For the molecule `O=C1/C(=C/c2ccc(Cl)cc2)N=C(c2ccccc2)N1CCc1cccs1`, the growth is 72.4% (inactive).

As for `COc1ccccc1-c1ccc2nc(NC(=O)Nc3cc(C(F)(F)F)cc(C(F)(F)F)c3)sc2c1`, the growth was -8.23% (active). As to `N=C(N)c1ccc(-c2ccc(-c3ccc(Cl)cc3Cl)s2)cc1F`, the growth was -63.5% (active). The value for `CCCCCCOc1ccc(C(=N)N(CCCC)CCCC)c2ccccc12` was -82.3% (active). Next, `O=C1c2cc(Cl)ccc2Oc2cc([N+](=O)[O-])ccc2N1c1ccc(F)cc1F`: 91.6% (inactive). Next, `CN(C)c1ccc(C(Cc2ccc3ccccc3n2)Cc2ccc3ccccc3n2)cc1`: 32.6% (inactive) and 77% (inactive).

As to `CC1SC(c2ccccc2O)N(NC(=O)CCC(=O)c2nc3ncccc3[nH]2)C1=O` (stereo not given), the growth is 88.1% (inactive). The value for `COc1ccc2sc(-n3nc4nc5n(c(=O)c4c3N)-c3ccccc3Sc3ccccc3-5)nc2c1` was 88.9% (inactive); that for `CCN(CC)CCSc1c2ccc(Cl)cc2nc2ccc(OC)cc12` was -17.5% (active).

Regarding `O=C(CCc1nnc(-c2c(Cl)cccc2Cl)o1)c1nc2ccccc2[nH]1`, the growth was -2.19% (active). Next, `COc1ccccc1N(C(C)=O)C1=C(Cl)C(=O)c2ccccc2C1=O`: -92.8% (active). As for `COc1nc2ccc(C)cc2cc1/C=[N+](\[O-])c1ccccc1`, the growth is 79.3% (inactive).

As for `CCN(CC)CCN1CC(=O)Nc2cc(Cl)ccc21`, the growth was 98.7% (inactive). The value for `COC(=O)CCCCCCCCC1(C)C=CC(C(C)O)=CC1` (stereo not given) was 107% (inactive).

As for `CCC(=O)C(CC)c1cccc(OC)c1` (stereo not given), the growth is 102% (inactive).

As to `Cc1c(F)cccc1NC(=O)c1sc2nc3c(cc2c1N)CCCCC3`, the growth was 14.8% (inactive). Turning to `CCCCc1nc(Cl)c(C2CC(c3ccc(S(N)(=O)=O)cc3)=NN2c2cc(Cl)cc(Cl)c2)[nH]1` (stereo not given), the growth is 22.1% (inactive). The value for `CC1(c2ccccc2)CO1` (stereo not given) was 110% (inactive); that for `CC(C)CSc1nc(NN)c(C#N)c(-c2ccc(F)cc2)n1` was 85.2% (inactive); that for `COC(=O)C1=C(C)NC(C)=C(C(=O)OC)C(N2C(=O)CCC2=O)C1` (stereo not given) was 63.4% (inactive). For `CCOC(=O)c1[nH]c(C#N)c(C(=O)OCC)c1C`, the growth is 105% (inactive).
